Results on 28 compounds are retold here after PubChem BioAssay (NCATS).

SMILES strings stand for the structures. Several values for one entry are separate records, joined by “and”; a condition that tells them apart may be missing. Equal entries are not always repeated. Inconclusive results are not listed. Activity calls are given as the source filed them. Unless noted, the call rests on the fitted dose curve; in most records, active means well fitted curve in the direction sought with a large enough effect; inconclusive means small, poorly fitted or top-dose-only effect, or another doubt; inactive means no such curve, though single readings can be large; an effect the other way counts as inactive or inconclusive.

In the first assay the target is Nicotinamide N-methyltransferase (Homo sapiens) (UniProt P40261). Kind of assay: Confirmatory Screen for Target Class Profiling of Small Molecule Inhibitors of Methyltransferases (AID 1745852). The settings on record: MTase-Glo luminescence, SAH detection, recombinant enzyme; measured here: NNMT max response; stronger effect = lower value.
Sequence of Nicotinamide N-methyltransferase (Homo sapiens) (P40261 whole entry, looked up): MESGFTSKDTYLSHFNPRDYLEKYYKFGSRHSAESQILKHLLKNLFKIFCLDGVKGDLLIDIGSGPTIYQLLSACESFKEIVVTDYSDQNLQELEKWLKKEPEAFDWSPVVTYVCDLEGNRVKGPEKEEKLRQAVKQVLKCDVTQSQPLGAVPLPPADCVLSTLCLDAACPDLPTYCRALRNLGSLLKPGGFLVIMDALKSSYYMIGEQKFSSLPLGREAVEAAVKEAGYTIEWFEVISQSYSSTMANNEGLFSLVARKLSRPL
In the case of `CC(C)(C)[C@]1(O)CCN2C[C@H]3c4ccccc4CCc4cccc(c43)[C@@H]2C1`, the activity was -19.3%.

With `Cc1cc(C(C#N)c2ccc(Cl)cc2)c(Cl)cc1NC(=O)c1cc(I)cc(I)c1O` (stereo unspecified), the activity was -81.7%.

With `C[C@]12CC[C@@H]3c4ccc(O)cc4CC[C@H]3[C@@H]1CCC2=O`, the activity is -55.7%.

As for `CN1CCN(C2Cc3ccccc3Sc3ccc(Cl)cc32)CC1` (stereo unspecified), the activity is -22.8%.

As for `NC(N)=NCCC[C@H](N)C(=O)O`, the activity was -0.737%.

In the case of `COc1ccc(Cl)cc1C(=O)NCCc1ccc(S(=O)(=O)NC(=O)NC2CCCCC2)cc1`, the activity is -22.1%.

In the case of `Cc1ccc2nc(N)[nH]c(=O)c2c1Sc1ccncc1`, the activity was found to be 1.11%.

For the compound `CCN(CC)CCCC(C)Nc1c2ccc(Cl)cc2nc2ccc(OC)cc12` (stereo unspecified), the activity is -11.3% and -15.1%.

Turning to `Cc1cc(N)c2ccccc2[n+]1CCCCCCCCCC[n+]1c(C)cc(N)c2ccccc21`, the activity is -23.8%.

In the case of `CC(C)(O)c1ccccc1CC[C@@H](SCC1(CC(=O)O)CC1)c1cccc(/C=C/c2ccc3ccc(Cl)cc3n2)c1`, the activity was -24.6%.

Turning to `CN(C)CC[C@@H](c1ccc(Cl)cc1)c1ccccn1`, the activity is -7.31%.

Consider `O=C1Nc2ccc(Cl)cc2[C@@](C#CC2CC2)(C(F)(F)F)O1`, for which the activity is -43%.

For the next assay, the target named is Phenylethanolamine N-methyltransferase (Homo sapiens) (UniProt P11086). The assay is described as above. To be noted: MTase-Glo luminescence, SAH detection, recombinant enzyme; measured here: PNMT max response; stronger effect = lower value.
Sequence of Phenylethanolamine N-methyltransferase (Homo sapiens) (P11086 whole entry, looked up): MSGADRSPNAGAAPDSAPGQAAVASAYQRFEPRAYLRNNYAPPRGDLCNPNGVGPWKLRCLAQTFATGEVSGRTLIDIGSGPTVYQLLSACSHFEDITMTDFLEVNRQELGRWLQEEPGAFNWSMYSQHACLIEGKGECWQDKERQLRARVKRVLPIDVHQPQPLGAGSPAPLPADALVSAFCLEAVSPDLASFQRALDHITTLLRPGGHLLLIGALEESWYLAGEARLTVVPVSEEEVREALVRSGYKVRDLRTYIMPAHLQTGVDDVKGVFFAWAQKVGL
Turning to `CC(C)(C)[C@]1(O)CCN2C[C@H]3c4ccccc4CCc4cccc(c43)[C@@H]2C1`, the activity was -4.4%.

Take `Cc1cc(C(C#N)c2ccc(Cl)cc2)c(Cl)cc1NC(=O)c1cc(I)cc(I)c1O` (stereo unspecified): the activity was -74.7%.

Regarding `C[C@]12CC[C@@H]3c4ccc(O)cc4CC[C@H]3[C@@H]1CCC2=O`, the activity is -0.307%.

For `CN1CCN(C2Cc3ccccc3Sc3ccc(Cl)cc32)CC1` (stereo unspecified), the activity is 8.62%.

Take `NC(N)=NCCC[C@H](N)C(=O)O`: the activity came to 6.66%.

Take `COc1ccc(Cl)cc1C(=O)NCCc1ccc(S(=O)(=O)NC(=O)NC2CCCCC2)cc1`: the activity is -3.2%.

Turning to `Cc1ccc2nc(N)[nH]c(=O)c2c1Sc1ccncc1`, the activity came to 1.12%.

As to `CCN(CC)CCCC(C)Nc1c2ccc(Cl)cc2nc2ccc(OC)cc12` (stereo unspecified), the activity is 3.56% and -4.16%.

With `Cc1cc(N)c2ccccc2[n+]1CCCCCCCCCC[n+]1c(C)cc(N)c2ccccc21`, the activity amounted to 3.98%.

Take `CC(C)(O)c1ccccc1CC[C@@H](SCC1(CC(=O)O)CC1)c1cccc(/C=C/c2ccc3ccc(Cl)cc3n2)c1`: the activity is -2.75%.

As to `CN(C)CC[C@@H](c1ccc(Cl)cc1)c1ccccn1`, the activity is -1.72%.

With `O=C1Nc2ccc(Cl)cc2[C@@](C#CC2CC2)(C(F)(F)F)O1`, the activity was -2.33%.

Test system in the next assay: not listed separately
As to the kind of experiment: NCATS anti-infectives library activity on HEK293 viability as a counter-qHTS vs the C. elegans viability qHTS (AID 1745854).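 Further: HEK293 cells exposed to compounds for 24 hr before the viability read; on the % scale 0 is the no-effect control and ±100 the full control effect.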 The settings on record: HEK293 viability counter-screen; series mostly up to 41.8 µM. Put shortly:
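Compound titrations (final up to 41.7 uM) were incubated with HEK293 cells for 24 hr at 37C under 5% CO2. Viable cells were quantified with CellTiter-Glo after 10 min at ambient temperature.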
A general note: In qHTS, concentration-response curves come from the screen itself.
In the case of `NC(=O)c1ncn([C@@H]2O[C@H](CO)[C@@H](O)[C@H]2O)n1`, the outcome is “inactive”.

Take `O=c1cc(CO)occ1O`: the outcome is “inactive”.

`Nc1nc2c(ncn2CCC(CO)CO)c(=O)[nH]1`: the outcome is “inactive”.

With `CCOc1nc2cccc(C(=O)O)c2n1Cc1ccc(-c2ccccc2-c2nn[nH]n2)cc1`, the outcome was “inactive”.

With `O=C(O)c1ccccn1`, the outcome was “inactive”.

On to `NCC(=O)CCC(=O)O`, for which the outcome was “inactive”.

As for `O=C(O)c1ccccc1O`, the outcome was “inactive”.

Regarding `CCCCc1ncc(/C=C(\Cc2cccs2)C(=O)O)n1Cc1ccc(C(=O)O)cc1`, the outcome was “inactive”.

Consider `CCCCCCCCCCCCCCCC(=O)NCCO`, for which the outcome is “inactive”.

As to `COc1ccc2cc1Oc1ccc(cc1)C[C@H]1c3c(cc4c(c3Oc3cc5c(cc3OC)CCN(C)[C@@H]5C2)OCO4)CCN1C`, the outcome was “inactive”.

Regarding `CC(CN1c2ccccc2Sc2ccccc21)N(C)C` (stereo unspecified), the outcome is “inactive”.

As for `CN(C)CCCN1c2ccccc2Sc2ccc(Cl)cc21`, the outcome was “inactive”.

Consider `Cc1ncc(COP(=O)(O)O)c(C=O)c1O`, for which the outcome was “inactive”.

Test system in another assay: not listed separately
Kind of assay: NCATS anti-infectives library activity on the primary C. elegans qHTS viability assay (AID 1745855; calls by dose curve). The settings on record: C. elegans worm area imaging, day 7; at 41.8 µM (top of the series). Put shortly: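 Titration-based screen in worms: eggs hatched overnight in M9, L1 larvae fed TOP10 capsules in S medium with compound, incubated 21 °C for 7 days; fluorescent objects gated by size and intensity at days 0, 3 and 7.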
For the compound `CC[C@H]1CN2CCc3cc(OC)c(OC)cc3[C@@H]2C[C@@H]1C[C@H]1NCCc2cc(OC)c(OC)cc21`, the outcome was “inactive”.

As to `CCOc1nc2cccc(C(=O)O)c2n1Cc1ccc(-c2ccccc2-c2nn[nH]n2)cc1`, the outcome is “inactive”.

Regarding `CCCCc1ncc(/C=C(\Cc2cccs2)C(=O)O)n1Cc1ccc(C(=O)O)cc1`, the outcome was “inactive”.

Test system in another assay: not listed separately
As to the kind of experiment: Viability counterscreen for antagonist of constitutive androstane receptor (CAR) against the NCATS DSHEA and TCM libraries (AID 1794837).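 Further: compound exposure lasted 24 h before viability reading; 0% is about no effect.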 The settings on record: CAR reporter cell line viability counterscreen, qHTS; series mostly up to 40 µM. Put shortly:
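Viability was measured by CellTiter-Fluor fluorescence (405/540 nm, 1 hr) in HepG2-CYP2B6-hCAR cells. Cells were co-treated 24 hr with 48 uM CITCO (final), antagonist mode, and test substances.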
(Counterscreens check selectivity or assay interference.)
Take `O=C1O[C@H]([C@@H](O)CO)C(O)=C1O`: the outcome is “inactive”.

Turning to `CC1=C(C/C=C(\C)CCC[C@H](C)CCC[C@H](C)CCCC(C)C)C(=O)c2ccccc2C1=O`, the outcome is “inactive”.

`O=C(O)c1ccccc1O`: the outcome was “inactive”.

Test system in the next assay: not listed separately
As to the kind of experiment: Viability counterscreen for agonist of constitutive androstane receptor (CAR) against the NCATS DSHEA and TCM libraries (AID 1794838).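 Further: HepG2 cells with CYP2B6 reporter and hCAR plus 0.75 µM PK11195 antagonist; cells exposed to compound for 24 h; 0% is about no effect.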 The settings on record: HepG2 cell viability counterscreen, CAR agonist assay, co-treated with 0.75 µM CAR antagonist; series mostly up to 40 µM. Put shortly:
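Cell viability, from CellTiter-Fluor fluorescence (405/540 nm), was scored after a 24 h, 37C exposure of HepG2 cells carrying CYP2B6 reporter and hCAR to test substances in presence of 0.75 uM PK11195.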
Regarding `O=C1O[C@H]([C@@H](O)CO)C(O)=C1O`, the outcome is “inactive”.

As for `CC1=C(C/C=C(\C)CCC[C@H](C)CCC[C@H](C)CCCC(C)C)C(=O)c2ccccc2C1=O`, the outcome was “inactive”.

Turning to `O=C(O)c1ccccc1O`, the outcome is “inactive”.
